# Data: ChEMBL document CHEMBL4513216, “Probing the Open Global Health Chemical Diversity Library for Multistage-Active Starting Points for Next-Generation Antimalarials” (ACS Infect Dis, 2020)
# Out of some 68,000 compounds screened, about 2,700 (4%) showed an effect of 50% or more. This is one part of a sample in which strong results are shown more often than they occur.
# Tested on: Plasmodium berghei
# Assay: Screen against P. berghei liver stage (PbLuc), transformed with Luciferase, at 2uM
# Assay type: functional, HepG2
# Settings: tested at 2 uM
row,Compound,INHIBITION [%]
1,Cc1cccc(C(C)CNS(=O)(=O)CCCC#N)c1 (stereo not given),16.95
2,Cc1ccnn1CCCNC(=O)C1CCN(S(C)(=O)=O)CC1,-11.34
3,COC(=O)N1CCCC(NC(=O)NCc2ccc(C)nc2)C1 (stereo not given),22.07
4,CN(C)c1cc(CNC(=O)c2cc(Cl)ccn2)ccn1,49.01
5,Cc1cnn(CC2CN(CCCc3nc4ccccc4o3)CCO2)c1 (stereo not given),5.14
6,C[C@@H]1CN(Cc2nc(C(N)=O)no2)CC[C@@]1(O)C1CCOCC1,26.14
7,O=C(NCc1cccnc1N1CCCCC1)c1ccc2cc[nH]c2c1,15.75
8,CCN1CCC2(CCC1=O)CN(c1ccnc(SC)n1)CCN2C (stereo not given),-1.27
9,Cn1cc(C(=O)Nc2ccc(CC(=O)NC3CC3)cc2)nn1,52.85
10,CCc1nc(CCNC(=O)NC2CCSCC2)cs1,50.32
11,CCN(C)Cc1cccc(CNC(=O)CSCc2ccncc2)c1,-56.58
12,c1ccc(COCC2CN(Cc3ccsc3)Cc3nccn3C2)nc1 (stereo not given),59.88
13,COCc1nnc(-c2cccc(C(=O)N(C(C)C)C3CCC3)c2)o1,21.97
14,CNC(=O)C(C)(C)NC(=O)c1cc(COc2cccc(C(C)=O)c2)[nH]n1,-8.74
15,O=C(CN1C=Nc2ccccc2S1(=O)=O)NCc1ccccc1,33.61
16,CCc1nnc(NC(=O)N(CCOC)Cc2ccc(C)o2)s1,83.98
17,c1ncn(CC2CN(Cc3nc(C4CC4)no3)CCO2)n1 (stereo not given),60.64
18,CSc1ccc(NCC(=O)NCC(=O)N2CCCC2)cc1F,-30.18
19,Cc1nn(C)cc1CNCc1ccc(N(C)C)cc1,8.09
20,CC(C1CC1)N(C(=O)NCCCn1nc2ccccn2c1=O)C1CC1 (stereo not given),1.07
21,CC(NC(=O)Cn1cccn1)c1ccc2c(c1)OCCO2 (stereo not given),21.39
22,CCN1C(=O)CCCC12CCCN(C(=O)c1ccoc1C)C2 (stereo not given),50.17
23,CN(C)C(=O)c1ccn(-c2ccc3ccccn23)n1,6.35
24,O=C(NC1CC1)c1cn(C2CCN(c3cc(C4CC4)ncn3)CC2)nn1,-26.81
25,O=c1[nH]c(NCCO)nc2c1C1(CCCCC1)Cc1ccccc1-2,53.55

row,Compound,INHIBITION [%]
1,Cc1cnn(CC2CCCCN2C(=O)c2c(C)noc2C)c1 (stereo not given),-13.24
2,CCCc1noc(CCCC(=O)N2CCCC2c2cnn(C)c2)n1 (stereo not given),54.99
3,Cc1ccc2cc(C(=O)N3CCC(O)(C(F)(F)F)CC3)ccc2n1,-13.42
4,COCc1nnc(C(=O)N(C)Cc2cnc3ccccn23)o1,80.13
5,Cc1ccccc1C(=O)N1CCC2(CC1)CC(c1cnn(C)c1)CO2 (stereo not given),42.27
6,Cc1cc2c(N3CCC(N(C)Cc4cnn(C)c4)CC3)ncnc2s1,10.13
7,CCc1nnc2n1CCN(C(=O)Cc1csc(-c3ccco3)n1)C2,-5.2
8,Cn1ccnc1CN1CCC2(CC1)CC(Oc1cccnc1)C2,24.83
9,CC[C@H]1CN2CC[C@H]1C[C@@H]2CNC(=O)c1ccco1,9.42
10,CCN(CC)CCN1CCO[C@H]2[C@@H](OCc3ccccn3)CC[C@@H]21,-31.4
11,Cc1ccc(C(=O)NC2CCN(C(=O)Nc3ccccn3)CC2)o1,20.11
12,CC(C)(C)OC(=O)N1CCC(NCc2cnn(C(C)(C)C)c2)CC1,-13.89
13,Fc1cnc(N2CCO[C@H]3[C@H](OCC4CCOCC4)CC[C@@H]32)nc1,-39.98
14,O=S(=O)(CC1CCCO1)Nc1cc(Cl)ccc1-n1cccn1 (stereo not given),-69.64
15,Cn1cc(Br)c(=O)c(NS(=O)(=O)c2ccc(Cl)cc2)c1,4.67
16,Cn1cc(C(=O)OCC(N)=O)c(-c2ccc(F)cc2F)n1,19.59
17,CCOCC(O)CN1CCN(C(=O)Cc2ccc3c(c2)CCC3)CC1 (stereo not given),24.88
18,CC1CCN(C(=O)CN2CC(c3nc(C4CC4)no3)C2)CC1,12.57
19,COc1ccc(Cl)cc1CN(CC(N)=O)C(C)C,50.46
20,COc1cc2c(cc1-c1nc3c(cnn3C)[nH]1)OCO2,21.97
21,COc1cccc(C(=O)C2CCCN(c3cc(C#N)ccn3)C2)c1 (stereo not given),-45.86
22,Cc1cc(C)n(CC(C)CNC(=O)NCc2c(C)cc(C)[nH]c2=O)n1 (stereo not given),10.14
23,CN(Cc1ncc(-c2ccccc2)o1)C1CCCN(c2cccnn2)C1 (stereo not given),-4.81
24,COCCN1CCC(CNC(=O)C2(c3cccc(Cl)c3)CC2)C1 (stereo not given),56.02
25,O=C(c1cccc(Cl)c1Cl)N1CCN(CC(O)Cn2cccn2)CC1 (stereo not given),65.3

row,Compound,INHIBITION [%]
1,CC(C)NC(=O)C1CN(C(=O)Nc2ccccc2)CC12CCOCC2 (stereo not given),47.1
2,CCN1CCN(c2ccccc2NC(=O)N(C)C2CCSC2)CC1 (stereo not given),25.08
3,CCc1ccc(CN2CCC3(CCCN(C(=O)c4cnccn4)C3)C2)o1 (stereo not given),-26.14
4,CC(c1ccccn1)N(C)C(=O)NCCn1c(=O)oc2ccccc21 (stereo not given),40.4
5,CCCc1cc(C(=O)N(C)Cc2ccc(OC)c3ncccc23)n(C)n1,58.56
6,CS(=O)(=O)N1CCN2C(=O)N(C3CCOCC3)C[C@H]2C1,35.89
7,Cc1noc(C)c1CC(=O)N1CCC(c2ccn3nccc3n2)CC1,52.57
8,Clc1ccc2cccnc2c1CN1CCn2c(nnc2C2CC2)C1,55.36
9,O=C1C(Nc2nccn3cnnc23)CCN1c1cccc(Cl)c1 (stereo not given),34.89
10,CCOc1c(F)cccc1C(=O)N(c1cccnc1)C(C)C,-56.64
11,COCc1ncn2c1CN(C(=O)c1cccc3cccnc13)CC2,29.3
12,O=S1(=O)COCCN1Cc1ccc(F)c(F)c1,22.52
13,Cc1ccc(NC(=O)NCCCn2nc3ccccn3c2=O)cc1,-17.83
14,Cc1occc1C(=O)N1CCC2(CCN(Cc3nccs3)C2)CC1,-6.15
15,CN1C[C@@H](F)[C@@H](OCc2nc3ccccc3[nH]2)C1,40.83
16,CNc1cc(C2CCCN2C(=O)CCc2cnn(C)c2C)ccn1 (stereo not given),73.23
17,CC(C)c1ncc(CN2CCCC(CO)C2)cn1 (stereo not given),1.42
18,CCN(CCn1cccn1)Cc1nc(-c2cccs2)oc1C,-9.1
19,CC(C)CN1CCC2(C=C(C(=O)NC3CC3)c3ccccc32)CC1,-14.63
20,COCC1CC2(CCN(C(=O)c3ccccc3C)CC2)CN1C(C)C (stereo not given),24.86
21,Cc1nn(C)c(Cl)c1C1CCCN1C(=O)c1cc[nH]n1 (stereo not given),47.57
22,Cc1cccc(CNc2n[nH]c(C)n2)c1,14.11
23,O=C(NCC1Cn2nnc(-c3ccsc3)c2CO1)c1ccc[nH]1 (stereo not given),34.16
24,CSC1(CNC(=O)NCc2sccc2C)CCOCC1,13.58
25,CCN(CC1CN(CC2CCC2)CCO1)c1cccnn1 (stereo not given),47.61
